Compound activity: PubChem BioAssay, several laboratories
PriA SSB inh: K. pneumoniae PriA-SSBct interaction inhibition | AID 1272365 | inhibition, % at 33 µM | AlphaScreen SSBct-PriA binding, biotinylated peptide | 430,000 compounds, 0.6% hits; in the data active = inhibition mostly above about 37%, no sharp cut-off; inactive = mostly below about 20%;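 note: plate controls were negative control peptide for no effect and reference peptide for full effect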
3CLpro inhibitor: SARS-CoV 3CLpro protease inhibition | inhibition, % at 6 µM | recombinant SARS-CoV 3CLpro, quenched FRET peptide cleavage | P0C6X7 | AID 1706 | 290,000 compounds, 0.14% hits; in the data active = inhibition above about 12%
RecA splice inh: inhibitors of M. tuberculosis RecA intein splicing | P9WHJ3 | cell-free RecA intein splicing, fluorescence | inhibition, % (concentration not given with the values) | 290,000 compounds, 0.75% hits | AID 2221; in the data active = inhibition above about 30%;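 note: 0% = vehicle wells and 100% = reference inhibitor control wells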
Target sequence (P9WHJ3 whole entry, looked up, canonical isoform): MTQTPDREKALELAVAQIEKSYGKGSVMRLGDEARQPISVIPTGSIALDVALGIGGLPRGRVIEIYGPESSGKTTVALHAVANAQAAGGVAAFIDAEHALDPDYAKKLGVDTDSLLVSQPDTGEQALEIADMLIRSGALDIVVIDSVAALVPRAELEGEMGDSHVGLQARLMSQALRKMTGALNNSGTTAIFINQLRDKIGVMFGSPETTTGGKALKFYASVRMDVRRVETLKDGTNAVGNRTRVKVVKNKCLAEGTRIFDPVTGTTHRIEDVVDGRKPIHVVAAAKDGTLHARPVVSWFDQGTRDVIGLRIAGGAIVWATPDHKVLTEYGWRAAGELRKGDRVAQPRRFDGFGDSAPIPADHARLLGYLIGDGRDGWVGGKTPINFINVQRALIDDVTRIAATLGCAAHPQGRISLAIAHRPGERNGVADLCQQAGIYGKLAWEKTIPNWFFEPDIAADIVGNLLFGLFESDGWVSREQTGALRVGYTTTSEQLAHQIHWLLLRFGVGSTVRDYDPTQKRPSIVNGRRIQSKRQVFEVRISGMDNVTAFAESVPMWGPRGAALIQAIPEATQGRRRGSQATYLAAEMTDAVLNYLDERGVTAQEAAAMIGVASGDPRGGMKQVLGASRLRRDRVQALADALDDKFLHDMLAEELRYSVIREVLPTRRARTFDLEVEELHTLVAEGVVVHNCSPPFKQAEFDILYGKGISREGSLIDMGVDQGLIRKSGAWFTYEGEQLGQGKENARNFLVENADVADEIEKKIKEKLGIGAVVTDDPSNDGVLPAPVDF
CCHFV vOTU inh: CCHFV vOTU protease inhibition; Pep-AMC fluorescence; inhibition, % at 11.5 µM; 370,000 compounds, 0.55% hits; AID 651958; in the data active = inhibition above about 30%; note: 0% = vehicle wells with enzyme and 100% = no enzyme wells
VHR inh abs: inhibitors of human VHR1 phosphatase (DUSP3) | P51452 | recombinant VHR phosphatase, pNPP absorbance | inhibition, % at 13.3 µM | 290,000 compounds, 0.52% hits | AID 1654; in the data active = inhibition above about 50%
Active calls of the source: *; i = inactive; nt = not tested or not shown. Most compounds without a hit are left out; they make up all but 1.7% or so of the library.

SMILES	PriA SSB inh	3CLpro inhibitor	RecA splice inh	CCHFV vOTU inh	VHR inh abs
NS(=O)(=O)c1ccc(N=Nc2c(O)[nH]c(=S)[nH]c2=O)cc1	4.2	0.7	33.9*	3.8	1.2
Cc1ccccc1-c1nc(CS(=O)CC(=O)NC(C)CCc2ccccc2)c(C)o1 (centres undefined)	59.6*	2.6	-2.2	nt	-53.0
CC(=NNC(=O)c1ccccc1F)c1ccccn1	50.6*	nt	nt	nt	nt
Cn1c(SCC(=O)N2CCCCC2)nc2c(-c3ccccc3)csc2c1=O	-8.0	nt	nt	nt	nt
COc1ccc(CCNC(=O)c2ccc(S(=O)(=O)N(C)c3ccccc3)cc2)cc1OC	4.7	1.8	2.5	14.4	52.0*
O=C(N1CC[C@H](c2ccc3c(c2)OCO3)C1)C1(c2cccs2)CCCC1	-10.0	nt	nt	nt	nt
CC1CC(=NNc2ccc([N+](=O)[O-])cc2[N+](=O)[O-])CC(C)(C)C1 (centres undefined)	37.1	nt	nt	nt	nt
O=C(Oc1ccc(C(=S)N2CCOCC2)cc1)c1ccc([N+](=O)[O-])cc1[N+](=O)[O-]	-7.2	-2.1	45.8*	-17.2	4.1
Cc1ccc(CS(=O)(=O)c2ncc(Cl)c(C(=O)Nc3ccc(OC(F)F)cc3)n2)cc1	-1.2	-3.6	14.5	21.2	12.5
NC(=O)c1cc(S(=O)(=O)NCc2ccccc2)cs1	-8.3	-6.0	1.2	12.7	-20.1
COC(=O)c1ccc(/C=C2\CCn3c2nc2cc(C(=O)O)ccc2c3=O)cc1	0.1	-1.4	0.5	nt	-9.1
COc1cc(NC(=O)CN2C(=O)NC(c3ccccc3)(c3ccccc3)C2=O)cc(OC)c1	44.5*	1.0	7.4	-3.2	48.4
O=[N+]([O-])c1ccc(Cl)cc1Sc1nc2ccccc2o1	48.8*	6.1	4.2	9.6	-1.0
COc1cccc(CC(=O)NCCC(O)c2cccc3ccccc23)c1 (centres undefined)	4.0	nt	nt	nt	nt
O=C(c1ccc2nsnc2c1)N1CCN(c2ncccn2)CC1	-19.0	nt	nt	nt	nt
O=C(Nc1nc2c(s1)CN(S(=O)(=O)Cc1cccc(F)c1)CC2)c1ccoc1	-20.0	nt	nt	nt	nt
C#CCOCCOCCOCCNc1nc(N2CCN(C(=O)CCCCCCCCCCNC(=O)[C@H]([C@@H](C)CC)n3cc(CCCCN=C(N)N)nn3)CC2)nc(N2CCN(C(=O)CCCCCCCCCCNC(=O)[C@H](CO)n3cc(CCCCCN)nn3)CC2)n1	39.3*	nt	nt	nt	nt
COc1ccc(OC)c(-c2cc(C(=O)N3CCCC[C@H](c4ccc(F)cc4)C3)n(C)n2)c1	10.0	nt	nt	nt	nt
[O-][n+]1cccc2c(Br)cc(Br)c(O)c21	69.1*	0.1	6.2	-1.7	28.3
Nc1ccc2nc(CCCO)[nH]c2c1	12.0	-2.6	1.4	3.0	-11.0
Cn1c(SCC(=O)Nc2ccc3nc(SCC(=O)NC4CC4)sc3c2)nnc1-c1ccccc1	-15.5	2.1	-4.1	-7.2	-12.5
O=C(Nc1nnc(SCc2c(Cl)cccc2Cl)s1)c1ccc2ncsc2c1	nt	-1.0	12.2	nt	80.2
COCCn1c(SCCN2CCOCC2)nc2c1c(=O)[nH]c(=O)n2C	-18.8	-4.3	8.8	-0.2	58.3*
O=C(Cc1noc2ccccc12)N1CCN(c2ccc(-n3cncn3)nn2)CC1	-11.0	nt	nt	nt	nt
Cc1cc(C)cc(NC(=O)[C@H](C)Oc2cccc(Br)c2)c1	-4.0	nt	nt	nt	nt
SMILES	PriA SSB inh	3CLpro inhibitor	RecA splice inh	CCHFV vOTU inh	VHR inh abs
CCCCC[C@H](O)/C=C/[C@@H]1[C@@H](C/C=C\CCCC(=O)OC)[C@@H](O)C[C@H]1O	-11.8	8.4	40.6*	nt	4.7
CCNc1nc(NCC)nc(SCC(=O)c2ccc(Cl)cc2)n1	-9.0	nt	nt	nt	nt
CCC(C)(C)n1nnnc1C(c1ccncc1)N1CCN(c2cccc(OC)c2)CC1 (centres undefined)	12.9	-3.9	-1.0	-2.3	5.6
CCC(CO)Nc1ncnc2c1cnn2-c1ccc(OC)cc1 (centres undefined)	115.4*	0.8	0.3	3.8	-12.8
O=C(CSC1=NCCS1)Nc1ccc(S(=O)(=O)N2CCCCCC2)cc1	-16.3	1.6	33.0*	8.8	28.0
O=C(CCN1CCc2ccccc21)c1ccc2c(c1)OCCO2	47.6*	0.5	-4.8	-8.6	-7.5
COc1cc(NC(=O)CCc2nnc3ccc(N4CCC5(CC4)OCCO5)nn23)cc(OC)c1	5.2	2.4	-1.8	6.6	-14.6
COCCNC(=O)Nc1cc(OC)cc2cccnc12	53.0*	nt	nt	nt	nt
CCN(CC)C(=O)c1sc(NC(=O)Cc2cccs2)c(C#N)c1C	-10.9	-4.0	6.4	-2.4	-2.3
Cc1cccc(CSc2cccc3cccnc23)c1	94.5*	5.0	4.4	7.8	28.7
CC(=O)/C(=C/c1ccccc1)C(=O)Nc1ccccc1C	1.8	0.8	-0.6	-4.5	5.6
CC1CN(C(=O)CCC(=O)NCCCN2C(C)CCCC2C)c2ccccc2O1 (centres undefined)	-7.4	-6.7	2.1	-4.3	52.8*
[O-]C(=C(C(=S)Nc1ccc(Cl)cc1)[n+]1ccccc1)c1ccc(OC(F)F)cc1	1.4	nt	nt	nt	nt
CC(C)OCc1ccc(O)c2ncccc12	86.9*	nt	nt	nt	nt
CCN(CC)CCOC(=O)c1ccc(NC(=O)CCCN2C(=O)/C(=C\c3cccs3)SC2=S)cc1	42.1*	7.9	17.1	21.7	-7.8
CCOc1cc(CNCc2cc(OC)cc(OC)c2)ccc1OC	0.0	1.3	1.6	-15.8	51.3*
Cc1cnc(C(=O)Nc2nc(-c3ccccn3)cs2)cn1	119.5*	nt	nt	nt	nt
CCOc1ccc(/C=C2\SC(=S)N(NS(=O)(=O)c3ccc(C)cc3)C2=O)cc1OC	8.9	4.0	4.7	27.3	-2.5
O=C(N/N=C/c1c(O)n(C2CCCCC2)c(=S)[nH]c1=O)c1ccccc1O	nt	6.1	36.9*	20.1	-57.5
N#C/C(=C/c1ccc2c(c1)OCO2)C(=O)Nc1ccc(O)cc1	-3.9	3.6	58.8*	-5.1	5.1
COc1ccc(Nc2ccnc(Nc3ccc(OC)cc3)n2)cc1	44.9*	3.0	6.2	0.3	-4.1
Cc1ccc(C)c(OCC(=O)Nc2cc(C(=O)O)cc(C(=O)O)c2)c1	-6.4	2.5	-1.7	5.6	53.3*
COCCNC(=O)Cn1c(CO)cnc1SCc1ccc(Cl)c(Cl)c1	-19.0	nt	nt	nt	nt
COc1ccc(C)cc1N(C(=O)c1ccco1)C(C(=O)NC1CCCC1)c1ccc(N2CCOCC2)cc1 (centres undefined)	-11.8	-3.2	-0.5	2.0	52.0*
COc1ccc(S(=O)(=O)Cc2ccc(C(=O)NCc3ccccc3)o2)cc1	-12.7	-0.7	-1.3	-1.3	-17.6
SMILES	PriA SSB inh	3CLpro inhibitor	RecA splice inh	CCHFV vOTU inh	VHR inh abs
Cc1ccc2nc(/C(C#N)=C\c3ccc(N4CCOCC4)o3)[nH]c2c1	-0.1	0.1	-2.7	1.2	5.1
CCN1CCN(Cc2ccc(NC(=O)c3cc(NC(=O)c4ccno4)cc(OC)c3)cc2C(F)(F)F)CC1	-3.4	nt	-1.8	-7.9	18.7
CCCCCC(=O)c1ccc(O)c2ncccc12	129.5*	nt	nt	nt	nt
COc1cc(N)c(Cc2nccc3cc(OC)c(OC)cc23)cc1OC	28.5	0.3	45.7*	2.9	16.6
NCCNC(=O)c1c(NC(=O)c2ccccc2)sc2c1CCCC2	14.5	-0.7	1.8	6.6	53.9*
N#Cc1c(N)n[nH]c1CCCN	-1.8	-1.9	0.9	-24.1	51.4*
Nc1nc(Nc2ccccc2)nc(NCc2ccco2)c1[N+](=O)[O-]	-2.8	2.9	1.5	17.4	1.5
Cc1ccc2c(c1)NC(=O)c1cc(NC(=O)c3c(-c4ccccc4Cl)noc3C)ccc1O2	-7.0	nt	nt	nt	nt
O=[N+]([O-])c1ccc(NCCCN2CCOCC2)c2ncccc12	-1.9	-0.7	3.5	-0.1	12.0
CCCCN(CC)CCNC(=O)c1ccc2c(Cl)c3c(nc2c1)CCC3	-15.6	-6.6	1.8	-9.7	56.9*
O=C(c1ccc2ncsc2c1)N1CCC(Cc2n[nH]c(=O)n2-c2ccccc2F)CC1	0.0	nt	nt	nt	nt
